Measurements: PubChem BioAssay
The source made the active and inactive calls.

What was measured:
[1] = small molecules captured by biotinylated probe aFSTL3 – biochemical, small-molecule microarray, fluorescence 635/667, stem cell growth factor project, primary screen (AID 1064); settings: higher = more signal;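 also: measures binding of the biotinylated anti-FSTL3 antibody to printed compounds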
[2] = binders from COS7 lysate, DM2A8 probe, primary screen, torsin A project, cell lysate, small-molecule microarray, fluorescence 635/667 (AID 1065); settings: higher = more signal, COS7 lysate expressing mutant human TOR1A
[3] = small molecules captured by biotinylated probe aFGF2 – biochemical, small-molecule microarray, fluorescence 635/667, stem cell growth factor project, primary screen (AID 1067); settings: higher = more signal;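 also: measures binding of biotinylated aFGF2 protein to printed compounds on slides; z-score merges feature fluorescence and signal-to-noise across triplicate slides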
[4] = small molecules captured by biotinylated probe aFGF10 – biochemical, small-molecule microarray, fluorescence 635/667, stem cell growth factor project, primary screen (AID 1071); settings: higher = more signal;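 also: score merges 667 nm spot intensity and signal to noise from triplicate slides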
[5] = biological target: Neurogenic locus notch homolog protein 2 (Homo sapiens) (UniProt Q04721); assay: small molecules binding Notch2 protein – biochemical, small-molecule microarray, 635 nm fluorescence, stem cell growth factors, primary screen (AID 1073); settings: higher = more signal
[6] = biological target: Pro-neuregulin-1, membrane-bound isoform (Homo sapiens) (UniProt Q02297); assay: small molecules binding neuregulin-1 protein – biochemical, small-molecule microarray, fluorescence 635/667, psychiatric disease protein project, primary screen (AID 1075); settings: NRG1 binding, 635 nm fluorescence, higher = more signal;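 also: score combines 667 nm spot fluorescence with signal to noise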
[7] = tested on: Neuregulin-1 EGF-like domain; assay: small molecules binding NRG1 EGF domain – biochemical, small-molecule microarray, 635 nm fluorescence, primary screen (AID 1081); settings: higher = more signal;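 also: binding of the protein to compounds printed on small-molecule microarray slides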
[8] = FRG1 expression reporter modulators in myotubes – cell-based, C2C12 myotubes, firefly/Renilla luciferase, luminescence, FRG1 inhibition for FSHD, primary screen (AID 1084); settings: FRG1 promoter luciferase, higher = more signal, called active from +8 up or from −8 down
[9] = small molecules captured by biotinylated probe aFST – biochemical, small-molecule microarray, fluorescence 635/667, stem cell growth factor project, primary screen (AID 1086); settings: higher = more signal;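 also: score merges 667 nm fluorescence with signal-to-noise of each printed compound spot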
[10] = binders of probe aHhip on microarray, primary screen, stem cell growth factor project, biochemical, small-molecule microarray, fluorescence 635/667 (AID 1087); settings: higher = more signal;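 also: score merges spot fluorescence at 667nm with spot signal to noise ratio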
[11] = tested on: PRMT1 (protein arginine N-methyltransferase 1); assay: small molecules binding arginine methyltransferase PRMT1 – biochemical, small-molecule microarray, 635 nm fluorescence, primary screen (AID 1088); settings: higher = more signal;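 also: binding of Prmt1 protein to compounds spotted on small-molecule microarray slides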
[12] = growth effects on S. cerevisiae YJM789 – YJM789 clinical isolate, OD600, 24 h, basal, primary screen (AID 1089); settings: higher = more signal, called active from +8 up or from −8 down;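 also: growth of clinical yeast isolate S. cerevisiae YJM 789 seeded 1000 cells per well; test concentration not given here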
[13] = S. pombe growth modifiers, basal conditions – strain 972, OD600, 24 h, no modulator, primary screen (AID 1090);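 also: basal condition with compound alone and no growth modifier present; test concentration not given here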; settings: S. pombe 972 growth, higher = more signal, called active from +8 up or from −8 down
[14] = budding yeast growth modifiers under rapamycin – strain BY4716, OD600, 96 h, primary screen (AID 1091); also: test concentration not given here; settings: S. cerevisiae BY4716 + rapamycin, higher = more signal, called active from +8 up or from −8 down
[15] = biological target: Torsin-1A-interacting protein 2 (Homo sapiens) (UniProt Q8NFQ8); assay: small molecules binding lysate-expressed LULL1 – cell lysate, human LULL1 lysate, 635/667 nm fluorescence, primary screen (AID 1092); settings: small-molecule microarray, hLULL1 lysate binding, 635 nm fluorescence; higher = more signal;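 also: probe is lysate of COS7 cells overexpressing human LULL1; score merges per-feature 667 nm fluorescence with signal-to-noise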
[16] = optical density change of DRC41 E. coli – strain DRC41, OD650, 24 h, E. coli filamentation project, primary screen (AID 1093);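 also: MC1000 strain lacking acrAB efflux and sulA so SOS filamentation is blocked; test concentration not given here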; settings: E. coli DRC41 growth, higher = more signal, called active from +8 up or from −8 down
[17] = probe aLefty2 binding to arrayed compounds – biochemical, biotinylated probe, 635/667 nm fluorescence, primary screen (AID 1094); settings: small-molecule microarray, higher = more signal;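 also: score merges spot fluorescence near 667 nm with spot signal-to-noise ratio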
[18] = tested on: Noggin (protein binding on small-molecule microarray); assay: small molecules binding Noggin protein – biochemical, 635/667 nm fluorescence, primary screen (AID 1095); settings: 635 nm fluorescence, higher = more signal;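 also: score merges 667 nm feature fluorescence with signal to noise over triplicate slides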
[19] = biological target: Neurogenic locus notch homolog protein 3 (Homo sapiens) (UniProt Q9UM47); assay: small molecules binding NOTCH3 protein – biochemical, 635/667 nm fluorescence, primary screen (AID 1096); settings: small-molecule microarray, 635 nm fluorescence, higher = more signal
[20] = probe aEGFR binding to arrayed compounds – biochemical, biotinylated probe, 635/667 nm fluorescence, primary screen (AID 1097); settings: small-molecule microarray, higher = more signal;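 also: probe is a biotinylated anti-EGFR antibody binding compounds printed on slides; score combines fluorescence near 667 nm and signal to noise of each spot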

Torsin-1A-interacting protein 2 (Homo sapiens), sequence (Q8NFQ8 whole entry, looked up): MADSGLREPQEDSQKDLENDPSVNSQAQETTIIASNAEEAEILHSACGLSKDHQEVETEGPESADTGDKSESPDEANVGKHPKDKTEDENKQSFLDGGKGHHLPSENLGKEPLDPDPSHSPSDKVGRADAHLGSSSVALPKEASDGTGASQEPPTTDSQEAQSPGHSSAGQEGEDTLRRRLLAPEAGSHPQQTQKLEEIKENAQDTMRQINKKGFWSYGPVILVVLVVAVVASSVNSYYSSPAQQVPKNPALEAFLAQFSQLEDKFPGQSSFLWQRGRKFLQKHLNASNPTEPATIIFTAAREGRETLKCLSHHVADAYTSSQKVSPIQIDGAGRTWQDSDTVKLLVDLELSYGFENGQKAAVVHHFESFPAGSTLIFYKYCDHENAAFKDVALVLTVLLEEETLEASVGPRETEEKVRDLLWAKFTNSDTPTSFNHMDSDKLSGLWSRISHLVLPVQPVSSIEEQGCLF
Neurogenic locus notch homolog protein 2 (Homo sapiens), sequence (Q04721 whole entry, looked up, canonical isoform): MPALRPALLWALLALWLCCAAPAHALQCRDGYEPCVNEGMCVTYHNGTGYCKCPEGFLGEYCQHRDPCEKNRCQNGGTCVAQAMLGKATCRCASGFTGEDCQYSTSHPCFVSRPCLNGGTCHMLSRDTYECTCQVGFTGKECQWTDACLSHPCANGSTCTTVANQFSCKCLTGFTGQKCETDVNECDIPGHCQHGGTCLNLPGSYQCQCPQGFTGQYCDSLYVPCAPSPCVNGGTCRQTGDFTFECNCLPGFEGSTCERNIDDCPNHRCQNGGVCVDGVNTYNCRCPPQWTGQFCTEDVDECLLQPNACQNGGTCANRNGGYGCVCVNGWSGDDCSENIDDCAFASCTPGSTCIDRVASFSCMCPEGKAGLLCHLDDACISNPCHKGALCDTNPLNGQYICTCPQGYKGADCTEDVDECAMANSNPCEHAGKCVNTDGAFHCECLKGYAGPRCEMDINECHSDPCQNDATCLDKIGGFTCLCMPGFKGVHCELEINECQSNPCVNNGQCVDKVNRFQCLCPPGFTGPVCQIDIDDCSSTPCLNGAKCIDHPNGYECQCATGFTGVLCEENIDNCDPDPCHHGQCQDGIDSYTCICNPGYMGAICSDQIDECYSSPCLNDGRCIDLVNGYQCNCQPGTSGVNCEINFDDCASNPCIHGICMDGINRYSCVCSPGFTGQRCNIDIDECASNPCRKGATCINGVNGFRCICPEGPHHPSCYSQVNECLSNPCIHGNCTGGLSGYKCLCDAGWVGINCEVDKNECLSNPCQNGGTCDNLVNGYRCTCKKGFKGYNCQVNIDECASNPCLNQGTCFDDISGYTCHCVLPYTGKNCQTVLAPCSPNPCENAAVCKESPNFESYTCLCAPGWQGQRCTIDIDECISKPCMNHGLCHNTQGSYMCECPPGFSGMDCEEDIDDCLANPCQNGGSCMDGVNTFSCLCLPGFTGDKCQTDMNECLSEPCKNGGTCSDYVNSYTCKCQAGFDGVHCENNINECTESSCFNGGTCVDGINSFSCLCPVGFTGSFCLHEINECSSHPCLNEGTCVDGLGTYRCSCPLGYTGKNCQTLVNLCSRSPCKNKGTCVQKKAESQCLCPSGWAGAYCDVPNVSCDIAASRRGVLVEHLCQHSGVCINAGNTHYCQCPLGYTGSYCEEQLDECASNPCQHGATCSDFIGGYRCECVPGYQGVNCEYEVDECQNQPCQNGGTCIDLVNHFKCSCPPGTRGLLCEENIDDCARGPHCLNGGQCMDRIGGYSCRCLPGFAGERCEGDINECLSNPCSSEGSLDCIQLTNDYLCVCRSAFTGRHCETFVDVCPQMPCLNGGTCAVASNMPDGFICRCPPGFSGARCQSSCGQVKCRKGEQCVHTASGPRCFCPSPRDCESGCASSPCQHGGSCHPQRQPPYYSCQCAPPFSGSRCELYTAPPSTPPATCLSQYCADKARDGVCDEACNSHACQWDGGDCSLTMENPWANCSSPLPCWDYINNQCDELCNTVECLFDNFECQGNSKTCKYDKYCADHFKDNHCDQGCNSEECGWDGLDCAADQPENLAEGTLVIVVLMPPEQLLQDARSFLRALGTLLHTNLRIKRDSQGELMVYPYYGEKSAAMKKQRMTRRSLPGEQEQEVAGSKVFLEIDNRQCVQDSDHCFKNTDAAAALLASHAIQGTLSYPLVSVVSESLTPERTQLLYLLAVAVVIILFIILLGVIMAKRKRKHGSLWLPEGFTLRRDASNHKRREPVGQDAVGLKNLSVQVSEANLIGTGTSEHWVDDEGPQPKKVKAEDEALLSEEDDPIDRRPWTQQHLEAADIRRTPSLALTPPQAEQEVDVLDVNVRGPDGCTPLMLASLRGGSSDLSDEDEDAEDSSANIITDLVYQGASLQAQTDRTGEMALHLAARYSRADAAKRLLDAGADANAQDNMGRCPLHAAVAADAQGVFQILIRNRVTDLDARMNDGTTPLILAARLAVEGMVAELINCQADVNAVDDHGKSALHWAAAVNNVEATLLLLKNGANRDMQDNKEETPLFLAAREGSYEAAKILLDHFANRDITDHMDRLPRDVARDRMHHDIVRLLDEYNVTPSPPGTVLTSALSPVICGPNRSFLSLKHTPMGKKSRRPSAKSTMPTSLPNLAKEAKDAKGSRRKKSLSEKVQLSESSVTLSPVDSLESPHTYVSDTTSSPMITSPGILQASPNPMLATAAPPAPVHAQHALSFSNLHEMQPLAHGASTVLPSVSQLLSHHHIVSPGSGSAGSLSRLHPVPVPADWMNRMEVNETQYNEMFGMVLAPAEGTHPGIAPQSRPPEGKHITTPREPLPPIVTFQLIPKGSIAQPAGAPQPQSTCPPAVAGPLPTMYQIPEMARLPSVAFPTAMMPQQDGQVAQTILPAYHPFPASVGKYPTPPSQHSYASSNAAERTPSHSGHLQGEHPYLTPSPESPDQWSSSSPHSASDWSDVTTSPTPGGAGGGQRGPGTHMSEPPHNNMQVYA
Pro-neuregulin-1, membrane-bound isoform (Homo sapiens), sequence (Q02297 whole entry, looked up, the tested form may be a part, canonical isoform): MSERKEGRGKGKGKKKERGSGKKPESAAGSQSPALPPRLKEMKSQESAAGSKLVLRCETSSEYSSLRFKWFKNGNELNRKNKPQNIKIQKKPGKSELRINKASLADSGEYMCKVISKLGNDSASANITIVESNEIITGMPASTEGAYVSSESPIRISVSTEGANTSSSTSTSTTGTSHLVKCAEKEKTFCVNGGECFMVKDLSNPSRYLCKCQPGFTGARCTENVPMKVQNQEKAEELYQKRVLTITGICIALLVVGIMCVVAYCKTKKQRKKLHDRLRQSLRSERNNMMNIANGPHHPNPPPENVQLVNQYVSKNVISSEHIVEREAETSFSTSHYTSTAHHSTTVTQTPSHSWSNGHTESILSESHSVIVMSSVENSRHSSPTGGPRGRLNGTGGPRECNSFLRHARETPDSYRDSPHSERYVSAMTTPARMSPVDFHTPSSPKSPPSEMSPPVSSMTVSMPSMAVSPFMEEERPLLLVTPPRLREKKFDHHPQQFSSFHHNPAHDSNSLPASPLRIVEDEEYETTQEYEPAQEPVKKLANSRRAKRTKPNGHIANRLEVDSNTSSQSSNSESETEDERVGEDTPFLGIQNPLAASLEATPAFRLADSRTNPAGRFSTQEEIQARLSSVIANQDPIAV

CCCNC(=O)[C@@]1(Sc2ccc(C)cc2)CC(=O)N(Cc2ccccc2C(F)(F)F)[C@@H]1c1ccc(CO)cc1I
composite z-score [1]: -0.0981 | composite z-score [2]: 2.46 | composite z-score [3]: -0.0583 | composite z-score [4]: -0.0686 | composite z-score [5]: 0.267 | composite z-score [6]: 1.22 | composite z-score [7]: 1.07 | z-score [8]: -0.267 (inactive) | composite z-score [9]: 0.574 | composite z-score [10]: -0.0346 | composite z-score [11]: 1.53 | z-score [12]: -0.36 (inactive) | z-score [13]: -2.45 (inactive) | z-score [14]: 0.283 (inactive) | composite z-score [15]: 2.19 | z-score [16]: -1.57 (inactive) | composite z-score [17]: -0.0125 | composite z-score [18]: 0.932 | composite z-score [19]: 0.958 | composite z-score [20]: -0.0435

CC(=CC1CCCCC1)[C@@H](NC(=O)c1cccnc1)c1ccc(-c2ccccc2)cc1
composite z-score [1]: 0.365 | composite z-score [2]: -0.545 | composite z-score [3]: 0.0021 | composite z-score [4]: -0.25 | composite z-score [5]: 0.142 | composite z-score [6]: 0.0657 | composite z-score [7]: -0.362 | z-score [8]: -0.972 (inactive) | composite z-score [9]: 0.281 | composite z-score [10]: -0.194 | composite z-score [11]: -0.0028 | z-score [12]: 1.36 (inactive) | z-score [13]: 0.92 (inactive) | z-score [14]: 2.06 (inactive) | composite z-score [15]: 1.16 | z-score [16]: -2.18 (inactive) | composite z-score [17]: -0.0042 | composite z-score [18]: -0.18 | composite z-score [19]: 0.298 | composite z-score [20]: -0.222

CC[C@@H]1C=C(C(=O)O)[C@H](c2ccc(C)cc2)N1S(=O)(=O)c1ccc(C)cc1
composite z-score [1]: -0.139 | composite z-score [2]: 0.719 | composite z-score [3]: -0.0246 | composite z-score [4]: -0.256 | composite z-score [5]: 1.1 | composite z-score [6]: 0.929 | composite z-score [7]: 1.29 | z-score [8]: -0.143 (inactive) | composite z-score [9]: 0.593 | composite z-score [10]: 0.126 | composite z-score [11]: 0.805 | z-score [12]: -1.23 (inactive) | z-score [13]: 0.992 (inactive) | z-score [14]: -0.564 (inactive) | composite z-score [15]: 2.9 | z-score [16]: -0.552 (inactive) | composite z-score [17]: -0.0654 | composite z-score [18]: 0.634 | composite z-score [19]: 0.939 | composite z-score [20]: -0.0557
